RE007 growth inh – qHTS Assay for Inhibitors of the HIV-1 protein Vpr; S. pombe RE007 Vpr strain, BacTiter-Glo ATP luminescence, 24 h; Potency, µM (highest dose often 92.2 µM), without a hit: at the highest dose activity change, negative = less growth, actives largely listed as inhibitors; hit rate 0.21% among 360,000; AID 651644, 2012; active = well fitted falling curve with a large enough effect; inconclusive = small, poorly fitted or top-dose-only effect; inactive = no such curve, though single readings can be large or run the other way; also: potency is read from the fitted curve at half-maximal effect; % is scaled to controls: 0 for no effect and ±100 for the full control effect; nearly all actives have a fitted effect of over 50% in size
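Fission yeast strain RE007, carrying one chromosomally integrated HIV-1 vpr copy, was seeded at OD 0.01 in PMG+AL medium with 23 nL pinned compound. After 24 h at 30 °C and 99% humidity, viability was read by BacTiter-Glo luminescence.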
Cycloheximide cs – Cycloheximide Counterscreen for Small Molecule Inhibitors of Shiga Toxin; cell reporter, cycloheximide protein synthesis inhibition counterscreen; max response, %; hit rate 12% among 300,000; in the data active = max response mostly above about 13%, no sharp cut-off; inactive = mostly below about 14%; also: read at 38.3 µM for the half of the compounds with a filed dose; 0% is about no effect
Shiga toxin inh – A qHTS for Small Molecule Inhibitors of Shiga Toxin; Vero cells, Shiga toxin protein synthesis inhibition reporter; inhibition, % at 38.7 µM; hit rate 9.2% among 290,000; AID 2315, 2010; in the data active = inhibition mostly above about 28%, no sharp cut-off; inactive = mostly below about 43%; also: 0% is about no effect
Giardia FBPA inh – qHTS Assay for Inhibitors of Fructose-1,6-bisphosphate Aldolase from Giardia Lamblia; purified Giardia FBPA; Potency, µM (doses to about 59.6 µM), inactives show top-dose activity, negative = inhibition, most hits filed as inhibitors; hit rate 0.71% among 290,000; AID 2451, 2010; also: potency is read from the fitted curve at half-maximal effect; % is scaled to controls: 0 for no effect and ±100 for the full control effect; nearly all actives have a fitted effect of over 55% in size
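Giardia FBPA (40 nM reagent) was preincubated 10 min at RT with compound (up to 57.5 uM final), then substrate plus GAPDH/TPI/NAD/arsenate coupling system with diaphorase/resazurin was added; resorufin fluorescence (525/598 nm) was read after 20 min.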
Tb PYK inh – qHTS of Trypanosoma Brucei Inhibitors. pyruvate kinase (Trypanosoma brucei), Q57TT1. TbPYK enzyme, Kinase-Glo Plus ATP luminescence, 45 min. Potency, µM (highest dose often 76.8 µM), for the others: at the highest dose activity, negative = inhibition, most hits filed as inhibitors. hit rate 0.12% among 410,000. AID 624173, 2012; also: potency is read from the fitted curve at half-maximal effect; % is scaled to controls: 0 for no effect and ±100 for the full control effect; nearly all actives have a fitted effect of over 50% in size
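Enzyme and substrate buffer are dispensed first and compound is pin-transferred. ADP at 130 uM final then starts the reaction, which runs 45 min at room temperature. Detection reagent is added for 10 min before luminescence is imaged.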
LmPK inh – qHTS Assay for Inhibitors of Leishmania Mexicana Pyruvate Kinase (LmPK) | Q27686 | purified LmPK, Kinase-Glo ATP luminescence, 1 h | Potency, µM (doses to about 57.5 µM), inactives show at the highest dose activity change, negative = inhibition, most hits filed as inhibitors | hit rate 0.37% among 290,000; also: potency is read from the fitted curve at half-maximal effect; % is scaled to controls: 0 for no effect and ±100 for the full control effect
Target sequence (Q27686 whole entry, looked up): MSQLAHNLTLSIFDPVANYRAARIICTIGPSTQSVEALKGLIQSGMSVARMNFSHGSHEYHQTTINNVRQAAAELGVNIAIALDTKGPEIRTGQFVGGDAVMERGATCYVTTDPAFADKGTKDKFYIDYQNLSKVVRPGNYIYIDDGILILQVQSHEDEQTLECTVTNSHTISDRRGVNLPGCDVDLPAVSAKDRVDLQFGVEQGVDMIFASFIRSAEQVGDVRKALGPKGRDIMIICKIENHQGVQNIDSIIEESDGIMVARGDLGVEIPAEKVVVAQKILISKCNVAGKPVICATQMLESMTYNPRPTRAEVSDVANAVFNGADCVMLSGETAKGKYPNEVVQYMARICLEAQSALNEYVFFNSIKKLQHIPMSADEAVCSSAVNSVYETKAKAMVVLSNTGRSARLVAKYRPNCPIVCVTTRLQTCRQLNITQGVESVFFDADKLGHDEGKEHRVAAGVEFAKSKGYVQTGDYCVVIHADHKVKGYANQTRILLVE
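Pyruvate kinase activity monitored as ATP production (luciferase luminescence). Conditions: 0.1 nM enzyme, 0.5 mM PEP, 0.1 mM ADP, 1 h, RT; normalized against uninhibited and no-enzyme wells.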
The depositor's hits bear a star; ? = inconclusive; · = not tested or not shown; [ ] = dose if it differs, or a comment. This excerpt belongs to a sample that is enriched for hits. Unless noted, calls follow the shape of the dose curve; as a rule, active = well fitted curve in the direction sought with a large enough effect; inconclusive = small, poorly fitted or top-dose-only effect, or another doubt; inactive = no such curve, though single readings can be large; an effect the other way counts as inactive or inconclusive.

SMILES	RE007 growth inh	Cycloheximide cs	Shiga toxin inh	Giardia FBPA inh	Tb PYK inh	LmPK inh
O=C(COC(=O)c1ccccc1Br)Nc1ccccc1F	-6%	55*	57*	0%	5%	2%
Cc1csc(NC(=O)c2ccc(S(=O)(=O)N(C)c3ccccc3)cc2)n1	-2%	34*	42*	5%	-9%	-2%
Cc1ccc(-c2nc3ccccc3n2C)o1	40µM*	57*	74*	-5%	?	14µM*
O=C(COc1ccc(S(=O)(=O)N2CCOCC2)cc1)NC1CCCCC1	3%	·	·	·	-2%	·
Cc1ccccc1Nc1nc(N)nc(COC(=O)C2CCCCC2)n1	-7%	71*	70*	2%	-3%	1%
Cn1c(=O)c2c(nc3n(-c4ccc(O)cc4)c(-c4ccc(Br)cc4)cn23)n(C)c1=O	·	·	·	·	4%	·
COc1cccc(C2=NC(C)(C)NC(c3ccccc3O)C2)c1 (stereo not drawn)	?	34*	56*	4%	12%	-5%
COc1ccc(N2CCN(C(=S)Nc3ccccc3OC)CC2)cc1	16%	-4	·	-5%	-4%	11%
Cc1noc(C)c1C(=O)N1CCCc2ccccc21	6%	15	5	9%	-6%	-2%
CC(C)CC(=O)Nc1cccc(-c2nc3ccccc3[nH]2)c1	-4%	14*	16	-6%	-28%	-4%
CC(=O)c1ccc(NC(=O)c2cc(C)nc3c2c(C)nn3-c2ccc(C)cc2)cc1	·	·	·	·	-4%	·
CCOc1ccc(-n2nc3ccc(NC(=O)COc4ccccc4)cc3n2)cc1	·	·	·	·	1%	·
Cc1ccsc1C(=O)N1CCCC(CCC(=O)NCc2ccccc2F)C1 (stereo not drawn)	-4%	15*	29	2%	2%	6%
C=CCC(C)(O)c1ccccc1 (stereo not drawn)	·	·	·	0%	·	·
CCCCOC(=O)Nc1ccc(C(N)=O)cc1	6%	37*	76*	6%	-2%	-7%
CN(C)CCCNc1oc(/C=C/c2ccccc2)nc1C#N	-6%	42*	65*	-2%	-3%	-2%
CCOc1ccc(NC(=O)C(=O)NCCc2csc(-c3ccc(F)cc3)n2)cc1	·	·	·	·	-1%	·
Cc1ccc(C(=O)N/N=C\c2ccccc2[N+](=O)[O-])cn1	-6%	23*	53	-2%	-7%	-2%
S=c1[nH]nc(-c2ccco2)n1/N=C/C(Cl)=C/c1ccccc1	-9%	53*	73*	4%	-41%	1%
O=C(Nc1nc2cc3c(cc2s1)OCO3)c1ccco1	?	49*	86*	15%	-10%	16µM*
COc1ccccc1CN(C)C(=O)c1cccc(S(=O)(=O)N2CCCc3ccccc32)c1	-7%	·	·	·	-1%	·
O=C(CCNC(=O)c1ccc([N+](=O)[O-])cc1)NC1CCCCCC1	-26%	·	·	·	3%	·
COc1ccc(CNc2nc3nc(C)c(Cl)c(C)n3n2)cc1	2%	35*	56*	0%	8%	3%
Cc1cc(C=C2C(=O)NC(=O)NC2=O)c(C)n1-c1cccnc1	-19%	-5	-6	1%	-9%	-7%
CCOC(=O)c1sc(Nc2nc3c(OC)cccc3s2)cc1C	0%	53*	108*	-19%	-12%	2%
COc1cccc(C(C)(O)c2nc(-c3ccoc3)cs2)c1 (stereo not drawn)	11%	·	·	·	-4%	·
O=C(COC(=O)c1ccccc1Br)NCc1ccccc1	-17%	24*	38	-4%	-2%	-6%
CCOc1ccc(CCNC(=O)c2oc(=O)c3ccccc3c2-c2ccc(C)cc2)cc1OCC	·	·	·	·	3%	·

High-throughput results as filed in PubChem BioAssay.
